# Measured values published in PubChem BioAssay AID1259351 (ICCB-Longwood Screening Facility, Harvard Medical School, 2017).
# The list shows a part of the results. Unmarked numbers belong to inactive results. Active and inactive are the calls of the source.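 The calls were made as follows: active = inhibition score at or above a set limit, where the score is 100 minus the three-replicate mean percent of control signal; inactive = the rest.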
# Target: Guanine nucleotide-binding protein G(i) subunit alpha-3 (Homo sapiens) (UniProt P08754)
# Experiment: GIV-Galphai3 complex disruption, bead proximity readout – biochemical, AlphaScreen, His-GIV, GST-Galphai3, orthogonal assay for GIV-Galpha-i inhibitor project, confirmation (AID 1259351)
# Conditions: purified proteins, 90 min, at 100 µM, active compounds read low
row,SMILES,AlphaScreen counts
1,CC(=O)Nc1ccc(Nc2c3c4c(cccc4[nH]c2=O)C(=O)c2ccccc2-3)cc1,27100
2,O=C(O)c1c2ccccc2[nH]c2c1oc1cc(=O)ccc12,19100 (active)
3,O=C(O)CCC(C(=O)O)N1C(=O)/C(=C\c2ccco2)SC1=S (stereo not drawn),2280 (active)
4,Cc1nn(-c2ccccc2)c2sc(-c3noc(-c4ccccc4F)n3)cc12,31800
5,COC1=C(N2CCOCC2)C(=O)c2ccccc2C1=O,29700 (active)
6,Cc1ccc(C(=O)N2CCc3cc(CNC(=O)c4ccc(Br)cc4)ccc32)cc1,29400
7,CC(=O)Oc1cccc2c1C(=O)C=CC2=O,35600
8,Cn1cccc1/C=C1\C(=O)NC(=S)N(c2ccccc2)C1=O,799 (active)
